Data published in PubChem BioAssay AID602197 (NMMLSC, 2012).
The list shows a part of the results. The source made the active and inactive calls. Cut-off read from the data, not from the text of the source: active = response above about 24%; inactive = the rest.

Test: yeast V-ATPase proton pumping modulators, confirmation, S. cerevisiae, pH-sensitive GFP, second cherry-pick (AID 602197);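 note: plate controls were vehicle wells for no effect and positive control wells for full effect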
Details: S. cerevisiae pHLuorin cytosolic pH, V-ATPase proton transport; at 10 µM; stronger effect = higher value

response, inactive:
COc1cccc(OC)c1C(=O)OCC(=O)/C(C#N)=C(\C)N -0.01%, COc1ccccc1CNC(=O)COC(=O)c1sc(C)nc1C 1.62%, O=C(COc1cc2oc(=O)c3c(c2cc1Cl)CCC3)NCCCN1CCOCC1 2.9%, C/C=C/C(=O)OCc1csc(CC(=O)Nc2ccccc2C)n1 -3.22%, O=C1c2ccccc2C(=O)N1CCCCCCN1C(=O)c2ccccc2C1=O 2.04%, COc1cc2c(cc1/C=C1/NC(=O)N(c3ccccc3)C1=O)OCO2 -0.72%, CCOC(=O)Cn1c(-c2cccnc2Cl)nc2ccccc21 1.29%, COc1ccc(C(=O)N(Cc2ccccc2)c2ccc(C)cc2)cc1S(=O)(=O)N1CCOCC1 -6.57%, CCC(=O)c1ccc(OCC(=O)Nc2ccc(N3CCCCC3)cc2)cc1 -1.55%, O=S(=O)(c1ccc(-c2ccno2)s1)N1CCCCC1 -6.9%, COc1ccc(/C=N/NC(=O)c2cccc(C(F)(F)F)c2)cc1 -3.87%, Cc1ccc(C(=O)Nc2nc3ccc(Cl)cc3s2)o1 -0.02%, CCOc1ccc(CCNC(=O)C2=C(C)C(=O)OC23CCC(C)CC3)cc1OCC (stereo unspecified) 5.21%, CCCc1nnc(NC(=O)c2cc(OC)cc(OC)c2)s1 -0.87%, Cc1ccnc(SCC(=O)Nc2cccc(S(=O)(=O)N3CCOCC3)c2)n1 0.72%, Cc1cc(=O)c2ccc(NC(=O)c3ccccc3)cc2[nH]1 -0.97%
